{"source": "PubChem BioAssay AID2455", "about": "(National Center for Advancing Translational Sciences (NCATS), 2010)", "note": "The list shows a part of the results. Inconclusive results are not listed. Activity calls are given as the source filed them. Calls follow the shape of the full dose curve.", "data": [{"molecular_target": "Vitamin D3 receptor (Homo sapiens) (UniProt P11473)", "sequence (P11473 whole entry, looked up, the tested form may be a part)": "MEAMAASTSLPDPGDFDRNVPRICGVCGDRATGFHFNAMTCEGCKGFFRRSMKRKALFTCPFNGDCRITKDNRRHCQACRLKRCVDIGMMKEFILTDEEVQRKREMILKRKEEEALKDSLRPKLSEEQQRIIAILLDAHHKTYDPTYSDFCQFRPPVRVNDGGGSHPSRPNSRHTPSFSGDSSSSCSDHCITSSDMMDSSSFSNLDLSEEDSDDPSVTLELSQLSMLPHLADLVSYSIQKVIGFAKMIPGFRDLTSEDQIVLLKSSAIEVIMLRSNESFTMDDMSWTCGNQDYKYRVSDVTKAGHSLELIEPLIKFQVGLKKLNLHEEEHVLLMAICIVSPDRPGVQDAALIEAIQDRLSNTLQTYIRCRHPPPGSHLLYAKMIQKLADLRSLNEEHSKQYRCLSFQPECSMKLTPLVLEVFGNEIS", "assay": "Vitamin D Receptor Selectivity Assay for Inhibitors of the Interaction of Thyroid Hormone Receptor and Steroid Receptor Coregulator 2", "settings": "VDR LBD/SRC2-3 peptide, fluorescence polarization, 3 h", "text": "NIH Molecular Libraries Probe Production Network [MLPCN] NIH Chemical Genomics Center [NCGC] MLPCN Grant: DK058080 Assay Provider: R. Kip Guy, St. Jude Children's Research Hospital NCGC Assay Overview: Thyroid receptor (TR) regulates many homeostatic processes including basal metabolism, cardiovascular function, body weight, and lipid trafficking. TR modulators are potential therapeutics for obesity and hyperlipidemias but current thyroid analogs have undesirable side effects, particularly cardiac stimulation. This secondary assay characterized compounds identified in the qHTS for Inhibitors of the Interaction of Thyroid Hormone Receptor and Steroid Receptor Coregulator 2 (PubChem AID 1485) for selectivity against the vitamin D receptor (VDR). […] Small molecule inhibitors that block the interaction of VDR and SRC2-3 are detected by a decrease in fluorescence polarization. […] Quantification of the vitamin D receptor-coregulator interaction. […]\nNCGC Assay Protocol Summary: Twenty uL/well 1 uM VDR and 5 nM Alexa Fluor 647 SRC2-3 peptide in buffer (25 mM PIPES, pH 6.75, 50 mM NaCl, 0.01% NP-40, 6 uM LG190178, and 4% DMSO) was dispensed into black solid 384-well plates (Costar 3710) using a Biomek FX (Beckman Coulter) liquid handling system. […] The plates were read by an Envision (Perkin Elmer) to detect fluorescence polarization of Alexa Fluor 647 (620 nm excitation and 688 nm emission).", "values": [{"smiles": "O=C(COC(=O)c1cccc([N+](=O)[O-])c1)NC1C2CC3CC(C2)CC1C3", "note": "(stereo unspecified)", "outcome": "inactive"}]}]}
